Our source for the Potency and activity change, negative = cytotoxic values is PubChem BioAssay (NCATS).

Experiment [1] can be described thus: qHTS of pediatric cancer cell lines to identify multiple opportunities for drug repurposing: Primary screen for A673 cells (AID 1347092). Further: nearly all actives have a fitted effect of over 45% in size. On activity change, negative = cytotoxic: on the % scale 0 is the no-effect control and ±100 the full control effect. The procedure, abridged:
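Cells are plated, rested 5 h, dosed by pintool, incubated 48 h, then lysed with CellTiter-Glo and read by luminescence. DMSO is the neutral control; bortezomib at 2.3 uM final is the positive control.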
(Quantitative high-throughput screening tests each substance at several concentrations.)

The nature of experiment [2]: qHTS of pediatric cancer cell lines to identify multiple opportunities for drug repurposing: Primary screen for SK-N-MC cells (AID 1347093).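 On activity change, negative = cytotoxic: series mostly up to about 46 µM; plate controls were DMSO neutral control for no effect and bortezomib for full effect.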 A digest of the protocol:
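Metabolically active cells were quantified by ATP-dependent luminescence (CellTiter-Glo, 15 min at room temperature) following 48 h treatment. Cells had been plated at 500-1,000 per well and settled for 5 h beforehand.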

The nature of experiment [3]: qHTS of pediatric cancer cell lines to identify multiple opportunities for drug repurposing: Primary screen for BT-37 cells (AID 1347094).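 On activity change, negative = cytotoxic: series mostly up to about 57 µM; plate controls were DMSO for no effect and bortezomib for full effect.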 The procedure, abridged: (§1)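 Quantitative HTS format: each compound titrated (MIPE 11 points from 0.78 nM, NPC 8 points from 0.59 nM) onto cells plated 5 hours earlier. After 48 h at 37 degrees C, CellTiter-Glo luminescence was recorded.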

Experiment [4] is described as follows: qHTS of pediatric cancer cell lines to identify multiple opportunities for drug repurposing: Primary screen for NB-EBc1 cells (AID 1347095).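 On activity change, negative = cytotoxic: plate controls were DMSO neutral control for no effect and bortezomib for full effect.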 The procedure, abridged: as §1
Experiment [5] can be described thus: qHTS of pediatric cancer cell lines to identify multiple opportunities for drug repurposing: Primary screen for U-2 OS cells (AID 1347096). Further: nearly all actives have a fitted effect of over 50% in size.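 On activity change, negative = cytotoxic: plate controls were DMSO wells for no effect and bortezomib positive control wells for full effect.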 A digest of the protocol:
(§2)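 Cells (500-1,000/well) rested 5 h, then received compounds for 48 h; metabolically active cells were measured by CellTiter-Glo luminescence. Final concentrations spanned up to 46 µM (MIPE, 11-point) or 0.59 nM-46 µM (NPC, 8-point) in primary screens, 11-point in follow-ups.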

A short description of experiment [6]: qHTS of pediatric cancer cell lines to identify multiple opportunities for drug repurposing: Primary screen for SK-N-SH cells (AID 1347098). Further: nearly all actives have a fitted effect of over 65% in size.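 On activity change, negative = cytotoxic: DMSO served as neutral control and bortezomib at 2.3 µM as positive control; on the % scale 0 is the no-effect control and ±100 the full control effect.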 A digest of the protocol: as §2
Experiment [7] is described as follows: qHTS of pediatric cancer cell lines to identify multiple opportunities for drug repurposing: Primary screen for NB1643 cells (AID 1347099). Further: nearly all actives have a fitted effect of over 50% in size.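 On activity change, negative = cytotoxic: plate controls were DMSO neutral control for no effect and bortezomib positive control for full effect.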 The procedure, abridged:
as §1

Experiment [8] in a line: qHTS of pediatric cancer cell lines to identify multiple opportunities for drug repurposing: Primary screen for LAN-5 cells (AID 1347100).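 On activity change, negative = cytotoxic: plate controls were DMSO neutral control for no effect and bortezomib positive control for full effect.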 A digest of the protocol: as §2
Experiment [9] can be described thus: qHTS of pediatric cancer cell lines to identify multiple opportunities for drug repurposing: Primary screen for BT-12 cells (AID 1347101). Further: nearly all actives have a fitted effect of over 25% in size.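 On activity change, negative = cytotoxic: plate controls were DMSO for no effect and bortezomib positive control for full effect.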 The procedure, abridged: as §2
Experiment [10] is described as follows: qHTS of pediatric cancer cell lines to identify multiple opportunities for drug repurposing: Primary screen for Rh18 cells (AID 1347102). Further: nearly all actives have a fitted effect of over 65% in size. On activity change, negative = cytotoxic: on the % scale 0 is the no-effect control and ±100 the full control effect. A digest of the protocol:
as §2

The nature of experiment [11]: qHTS of pediatric cancer cell lines to identify multiple opportunities for drug repurposing: Primary screen for RD cells (AID 1347104). Further: nearly all actives have a fitted effect of over 55% in size.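 On activity change, negative = cytotoxic: plate controls were DMSO for no effect and bortezomib for full effect.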 The procedure, abridged: as §1
A short description of experiment [12]: qHTS of pediatric cancer cell lines to identify multiple opportunities for drug repurposing: Primary screen for control Hh wild type fibroblast cells (AID 1347106). Further: nearly all actives have a fitted effect of over 55% in size.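 On activity change, negative = cytotoxic: series mostly up to about 46 µM; on the % scale 0 is the no-effect control and ±100 the full control effect; a drop in luminescence marks cytotoxicity and a rise apparent proliferation.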 The procedure, abridged:
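Viability after 48 h compound treatment at 37C, 500-1,000 cells/well, read as ATP luminescence with CellTiter-Glo. Primary screens used 11-point (MIPE, 0.78 nM-46 µM) or 8-point (NPC, 0.59 nM-46 µM) final concentrations; follow-up screens used 11-point dilutions.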

Experiment [13] can be described thus: qHTS of pediatric cancer cell lines to identify multiple opportunities for drug repurposing: Primary screen for Rh30 cells (AID 1347107). Further: nearly all actives have a fitted effect of over 75% in size. On activity change, negative = cytotoxic: series mostly up to about 46 µM; on the % scale 0 is the no-effect control and ±100 the full control effect. A digest of the protocol:
as §2

The nature of experiment [14]: qHTS of pediatric cancer cell lines to identify multiple opportunities for drug repurposing: Primary screen for Rh41 cells (AID 1347108). Further: nearly all actives have a fitted effect of over 70% in size.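 On activity change, negative = cytotoxic: series mostly up to about 46 µM; luminescence drop marks cytotoxic hits.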 The procedure, abridged:
as §1

The nature of experiment [15]: qHTS of pediatric cancer cell lines to identify multiple opportunities for drug repurposing: Primary screen for OHS-50 cells (AID 1347103). Further: nearly all actives have a fitted effect of over 40% in size.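 On activity change, negative = cytotoxic: plate controls were DMSO neutral control for no effect and bortezomib positive control for full effect.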 The procedure, abridged: as §2
The nature of experiment [16]: qHTS of pediatric cancer cell lines to identify multiple opportunities for drug repurposing: Confirmatory screen for NB1643 cells (AID 1347109). Further: nearly all actives have a fitted effect of over 45% in size.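 On activity change, negative = cytotoxic: plate controls were DMSO for no effect and bortezomib for full effect.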 The procedure, abridged:
as §2

Experiment [17] in a line: qHTS of pediatric cancer cell lines to identify multiple opportunities for drug repurposing: Confirmatory screen for A673 cells (AID 1347110).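 Further: cells exposed to compound for 48 h before the viability read; nearly all actives have a fitted effect of over 65% in size.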 The procedure, abridged: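 Cells plated at 500-1,000/well were treated five hours later with multi-point dilutions up to 46 µM final. After two days, CellTiter-Glo was added and luminescence read.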
Experiment [18] is described as follows: qHTS of pediatric cancer cell lines to identify multiple opportunities for drug repurposing: Confirmatory screen for SK-N-MC cells (AID 1347111).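 Further: cells exposed to compound for 48 h before the readout; nearly all actives have a fitted effect of over 70% in size.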 The procedure, abridged:
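Seed 500-1,000 cells/well; rest 5 h at 37 degrees C. Pin-transfer compounds, 11-point titration. Incubate 48 h. Add CellTiter-Glo, 15 min RT, read luminescence.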

Experiment [19] is described as follows: qHTS of pediatric cancer cell lines to identify multiple opportunities for drug repurposing: Primary screen for Saos-2 cells (AID 1347097). Further: nearly all actives have a fitted effect of over 40% in size. A digest of the protocol: as §1
The nature of experiment [20]: qHTS of pediatric cancer cell lines to identify multiple opportunities for drug repurposing: Primary screen for MG 63 (6-TG R) cells (AID 1347105). Further: nearly all actives have a fitted effect of over 50% in size. The procedure, abridged: as §1

Inconclusive results are not listed. A number with no mark means an inactive call. Activity calls are given as the source filed them. The call rests on the fitted dose curve; in most records, active means well fitted curve in the direction sought with a large enough effect; inconclusive means small, poorly fitted or top-dose-only effect, or another doubt; inactive means no such curve, though single readings can be large; an effect the other way counts as inactive or inconclusive.
Potency means the concentration at half of the fitted maximal effect.

As for `C[C@@H]1[C@H](C)CC[C@]2(C(=O)O)CC[C@]3(C)C(=CC[C@@H]4[C@@]5(C)C[C@@H](O)[C@H](O)[C@@](C)(CO)[C@H]5CC[C@]43C)[C@@H]12`, the Potency result in [1], in experiment [2], in experiment [3], in experiment [4], in experiment [5] and in [6] was “inactive” throughout. For the same molecule, the Potency result in [7], in [8], in [9], in [10], in experiment [11] and in [12] was “inactive” in each case. Besides, the Potency result in experiment [13] and in experiment [14] was “inactive” throughout.

In the case of `CCCCC(=O)O[C@]1(C(=O)CO)[C@@H](C)C[C@H]2[C@@H]3CCC4=CC(=O)C=C[C@]4(C)[C@@]3(F)[C@@H](O)C[C@@]21C`, the Potency result in [1], in experiment [2], in [3], in experiment [4], in [5] and in experiment [6] was “inactive” each time. Further, the Potency entry in [7], in experiment [8], in [9], in experiment [15], in experiment [11] and in experiment [12] was “inactive” throughout. In addition, the Potency result in experiment [13], in experiment [14], in experiment [16] and in [17] was “inactive” in each case. Also, the Potency in experiment [18] was 18500 nM (active).

In the case of `CCN1CCN(C(=O)N[C@H](C(=O)N[C@@H]2C(=O)N3C(C(=O)O)=C(CSc4nnnn4C)CS[C@@H]23)c2ccc(O)cc2)C(=O)C1=O`, the activity change, negative = cytotoxic was 6.36% [at 9.22 µM] in experiment [1]; -14.8% [at 9.22 µM] in [2]; 17.1% [at 11.5 µM] in experiment [3]; 14.5% [at 9.22 µM] in experiment [4]; 20.8% [at 9.22 µM] in experiment [5]; 18.2% [at 9.22 µM] in [19]. In addition, the activity change, negative = cytotoxic in experiment [7] is 17.1% [at 9.22 µM]; in experiment [8], -3.47% [at 9.22 µM]; in experiment [9], 17.1% [at 11.5 µM]; in experiment [10], 10.3% [at 9.22 µM]; in experiment [15] it was 20.3% [at 11.5 µM]; in [11] it was 6.64% [at 9.22 µM]. Further, the figures for the activity change, negative = cytotoxic in experiment [12] and in [13] were -2.3% [at 9.22 µM] and 26.1% [at 9.22 µM], respectively.

Take `CCc1c(O)cc(O)c(C(=O)c2ccc(OCCN3CCOCC3)c(OC)c2)c1CC(=O)N(CCOC)CCOC`: the Potency in [1] was 935 nM (active); in experiment [2], 526 nM (active); in experiment [3], 1.09 µM (active); in [4], 4180 nM (active); in experiment [6] it was 6.81 µM (active); in [7], 935 nM (active). The Potency is 590 nM (active) in experiment [8], 1.32 µM (active) in [10], 0.526 µM (active) in experiment [11] and 1.18 µM (active) in experiment [14]. The Potency result in [5] was “inactive”.

As to `CC(C)OC(=O)[C@H](C)N[P@](=O)(OC[C@H]1O[C@@H](n2ccc(=O)[nH]c2=O)[C@](C)(F)[C@H]1O)Oc1ccccc1`, the Potency result in experiment [1], in experiment [2], in [3], in experiment [4], in experiment [5] and in experiment [6] was “inactive” each time. Moreover, the Potency entry in experiment [7], in experiment [8], in experiment [10], in experiment [15], in [11] and in experiment [20] was “inactive” throughout. Moreover, the Potency result in experiment [12], in experiment [13] and in experiment [14] was “inactive” each time.

Consider `C[C@@H]1CC[C@@]2(OC1)OC1CC3C4CC=C5CC(O)CCC5(C)C4CCC3(C)C1[C@@H]2C` (some centres not stated), for which the Potency entry in experiment [1], in experiment [2], in [3], in experiment [4], in experiment [19] and in [6] was “inactive” each time. In addition, the Potency entry in experiment [7], in [8], in experiment [9], in experiment [10], in experiment [15] and in experiment [11] was “inactive” each time. Further, the Potency result in experiment [20], in experiment [12], in experiment [13] and in [14] was “inactive” in each case.

As to `O=C1c2c(O)cccc2[C@@H]([C@@H]2O[C@H](CO)[C@@H](O)[C@H](O)[C@H]2O)c2cc(CO)cc(O)c21`, the Potency entry in [1], in [3], in [4], in experiment [5], in experiment [19] and in experiment [6] was “inactive” in each case. Also, the Potency result in experiment [8], in experiment [9], in experiment [10], in experiment [15], in [11] and in [20] was “inactive” each time. Besides, the Potency result in [12], in [13], in experiment [14], in [16] and in [17] was “inactive” in each case. Besides, in experiment [2], the Potency is 11800 nM (active).

Consider `C[C@@H](Cc1cc2c(c(C(N)=O)c1)N(CCCO)CC2)NCCOc1ccccc1OCC(F)(F)F`, for which the Potency result in [1], in experiment [2], in experiment [3], in experiment [4], in [5] and in [19] was “inactive” throughout. Besides, the Potency result in experiment [6], in experiment [7], in experiment [8], in [11], in experiment [20] and in experiment [12] was “inactive” each time. The Potency entry in [13] and in [14] was “inactive” in each case.

Turning to `CC(=O)NCC(=O)N1[C@H]2CC[C@H]1c1cc(Nc3ncc(C(F)(F)F)c(NC4CCC4)n3)ccc12`, the Potency in experiment [1] was 3720 nM (active); in [2], 118 nM (active); in experiment [3] it was 24.3 µM (active); in experiment [4], 66.2 nM (active); in experiment [19], 743 nM (active); in [6] it was 1.08 µM (active). In addition, the Potency in [7] was 1180 nM (active); in experiment [8] it was 33.2 nM (active); in [9], 24.3 µM (active); in experiment [15], 344 nM (active); in experiment [11], 2.35 µM (active); in experiment [14], 1.48 µM (active). For the same molecule, the Potency in experiment [17] was 4.14 µM (active); in experiment [18], 82.7 nM (active). Besides, the Potency entry in experiment [5] was “inactive”.

For the molecule `CC(C=CC(=O)NO)=C[C@@H](C)C(=O)c1ccc(N(C)C)cc1`, the Potency in experiment [1] is 590 nM (active); in [2], 264 nM (active); in experiment [3], 1.22 µM (active); in experiment [4], 418 nM (active); in experiment [5], 1.48 µM (active); in experiment [19], 935 nM (active). For the same molecule, the Potency in [6] was 2.71 µM (active); in [7], 935 nM (active); in [8], 590 nM (active); in experiment [9] it was 1.93 µM (active); in experiment [11], 1.32 µM (active); in [20], 2.35 µM (active). In addition, the Potency in [12] is 10.5 µM (active); in experiment [13] it was 7.43 µM (active); in [14], 1.48 µM (active); in experiment [16] it was 585 nM (active); in [17] it was 0.827 µM (active); in [18], 185 nM (active).
